In the library only some 3.2% were active in any assay of this set; here they are far more common.
PGC1a acetyl inh: inhibitors of PGC1a acetylation signal, primary screen, cell-based, U2OS, AlphaScreen, inhibitor mode. AlphaScreen anti-acetyl-lysine; with virally co-expressed GCN5 acetyltransferase. inhibition, % at 15.6 µM. 0.17% of 350,000 active;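 active means every replicate shows inhibition of at least 40%; inconclusive means mean inhibition at least 40% but some replicate below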;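 further: 0% = neutral control wells and 100% = positive control wells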
DENV2 CPE rescue: inhibitors of DENV2 cytopathic effect, primary screen, cell-based, plate reader, single concentration | DENV2-infected cells, cytopathic effect rescue | CPE inhibition, % at 9.99 µM | 1.7% of 350,000 active | AID 651640, 2012; in the data active means CPE inhibition above about 20%, passing the limit was not always enough; inconclusive means no clear call, values can overlap the other calls; tested in BHK-21 cells;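 further: 0% = median of neutral control wells and 100% = median of positive control wells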
Ecoli rRNA inh: reduced GFP signal of wild-type E. coli, primary screen, bacterial rRNA inhibitor project, GFP/RFP fluorescence, OD600, single point; 1.6% of 350,000 active; AID 720706, 2013; E. coli WT GFP vs humanized-ribosome RFP mutants, 24 h; active compounds read low; DMSO median 0, no signal -100; GFP signal change (wild-type ribosome), % (test concentration not listed);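 active means significant combined selectivity score with lowered wild-type GFP, culture density cut under 30%, mutant RFP and density less affected; inactive means any of these conditions unmet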
CaV13 ICDI inh: Primary screen for inhibitors of IQ motif and Ca2+-dependent inactivation inhibitor domain binding in CACNA1D, Förster resonance energy transfer in living cells, …; 0.098% of 340,000 active; inhibition, % at 12.3 µM; HEK cells, CFP/YFP FRET ICDI-IQ, plate reader, 10 min; percent FRET-ratio fall versus neutral wells;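 active means mean replicate inhibition of at least 30% and at least 1% of replicates passing that level; inconclusive means only one of the two criteria is met; inactive means neither criterion is met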;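 further: 0% = median of the neutral control wells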
INS-1E GSIS act: GLuc luminescence reporter in INS-1E cells, primary screen for activators of glucose-dependent secretion of insulin. activation, % at 16.6 µM. INS-1E GLuc reporter insulin secretion, 2-3 h. 0.61% of 370,000 active;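 active means lowest replicate activation of at least 40%, so every replicate reaches that level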;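 further: 0% = median of neutral control wells and 100% = median of IBMX positive control wells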
ERAP1 inh: human ERAP1 aminopeptidase inhibitors, primary screen, biochemical, single point, plate reader; AID 652197, 2013; Endoplasmic reticulum aminopeptidase 1 (Homo sapiens), Q9NZ08; inhibition, % at 10.7 µM; recombinant ERAP1, Leu-AMC fluorescence, 60 min; 0.15% of 340,000 active;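 active means mean replicate inhibition of at least 30%, or all replicates individually reaching that 30% level; inactive means mean below 30% and not every replicate reaching it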;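 further: 0% = neutral control wells and 100% = L-leucinethiol positive control wells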
Target sequence (Q9NZ08 whole entry, looked up): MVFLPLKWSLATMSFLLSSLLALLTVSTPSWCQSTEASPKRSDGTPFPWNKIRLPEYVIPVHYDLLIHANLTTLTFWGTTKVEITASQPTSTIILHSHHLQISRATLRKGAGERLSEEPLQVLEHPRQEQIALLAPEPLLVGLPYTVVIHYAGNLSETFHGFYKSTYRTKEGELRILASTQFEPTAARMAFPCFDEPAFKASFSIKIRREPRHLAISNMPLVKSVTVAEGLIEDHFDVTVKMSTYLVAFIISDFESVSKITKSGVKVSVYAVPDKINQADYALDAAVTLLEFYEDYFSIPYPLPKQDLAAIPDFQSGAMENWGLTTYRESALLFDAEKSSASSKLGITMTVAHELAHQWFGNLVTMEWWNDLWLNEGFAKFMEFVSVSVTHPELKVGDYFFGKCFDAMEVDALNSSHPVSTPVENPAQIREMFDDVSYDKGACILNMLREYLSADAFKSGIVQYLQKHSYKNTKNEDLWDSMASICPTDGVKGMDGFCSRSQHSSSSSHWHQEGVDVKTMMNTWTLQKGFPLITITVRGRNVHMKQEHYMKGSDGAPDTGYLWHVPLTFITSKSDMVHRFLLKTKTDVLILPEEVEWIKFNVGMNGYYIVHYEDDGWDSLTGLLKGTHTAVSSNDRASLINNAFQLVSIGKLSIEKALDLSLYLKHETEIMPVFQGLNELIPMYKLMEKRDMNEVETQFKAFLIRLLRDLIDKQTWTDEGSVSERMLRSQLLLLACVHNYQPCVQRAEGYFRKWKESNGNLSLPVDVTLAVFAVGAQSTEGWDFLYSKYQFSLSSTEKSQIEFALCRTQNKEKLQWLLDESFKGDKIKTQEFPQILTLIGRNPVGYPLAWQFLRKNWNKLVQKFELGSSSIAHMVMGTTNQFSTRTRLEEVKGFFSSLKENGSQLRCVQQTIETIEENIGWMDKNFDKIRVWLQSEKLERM
* marks the source's active call; other numbers are inactive results; ! = not active in a repeat.

How did O=C(C[C@H]1CC[C@H]2[C@@H](COC[C@H](O)CN2Cc2cc(F)ccc2F)O1)NCc1ccccc1 do in these assays?
PGC1a acetyl inh: -6; DENV2 CPE rescue: -7; Ecoli rRNA inh: 0; INS-1E GSIS act: -9; ERAP1 inh: 1

What do the screens show for `O=C(NCC[C@H]1CC[C@@H](NS(=O)(=O)Cc2ccccc2)[C@@H](CO)O1)C1CCCC1`?
PGC1a acetyl inh: 7; DENV2 CPE rescue: -8; Ecoli rRNA inh: -1; INS-1E GSIS act: 8; ERAP1 inh: 0

How did C[C@H](CO)N1C[C@H](C)[C@@H](CN(C)C)Oc2ccc(NC(=O)Nc3ccc(F)cc3)cc2C1=O do in these assays?
PGC1a acetyl inh: -5; DENV2 CPE rescue: 75*; Ecoli rRNA inh: 0; INS-1E GSIS act: -6; ERAP1 inh: 0

Results for CCNc1ccc(C(=O)OCC(=O)NCc2ccccc2Cl)cc1[N+](=O)[O-] ?
CaV13 ICDI inh: -3; INS-1E GSIS act: 59*

What do the screens show for `O=C(C1CCC1)N1CC[C@@H]2[C@H](CO)Nc3ccc(C#Cc4cccc(F)c4)cc3[C@@H]21`?
PGC1a acetyl inh: -5; DENV2 CPE rescue: -12; Ecoli rRNA inh: -4; INS-1E GSIS act: -2; ERAP1 inh: 1

Results for CCN(CC)c1ccc(/C=N/NC(=O)c2ccc(Br)o2)cc1 ?
Ecoli rRNA inh: -23*; CaV13 ICDI inh: -2; INS-1E GSIS act: 1; ERAP1 inh: 1

How did C[C@H](CO)N1C[C@H](C)[C@@H](CN(C)S(=O)(=O)c2ccc(F)cc2)Oc2ccc(NS(=O)(=O)c3cccs3)cc2CC1=O do in these assays?
PGC1a acetyl inh: 7; DENV2 CPE rescue: 2; Ecoli rRNA inh: -6; INS-1E GSIS act: -9; ERAP1 inh: -2

What do the screens show for `CCS(=O)(=O)Nc1ccc2c(c1)C(=O)N(C)C[C@@H](OC)[C@@H](C)CN(C(=O)NC(C)C)[C@H](C)CO2`?
PGC1a acetyl inh: 3; DENV2 CPE rescue: -7; Ecoli rRNA inh: 2; INS-1E GSIS act: 10; ERAP1 inh: -3

How did COc1ccccc1S(=O)(=O)N[C@@H]1C=C[C@@H](CC(=O)NCc2cccc(F)c2)O[C@@H]1CO do in these assays?
PGC1a acetyl inh: 1; DENV2 CPE rescue: 2; Ecoli rRNA inh: -3; INS-1E GSIS act: 3; ERAP1 inh: 0

What do the screens show for `Cc1oc2ccc(OCc3ccc(Br)cc3)cc2c1C(=O)O`?
PGC1a acetyl inh: 3; DENV2 CPE rescue: 10; Ecoli rRNA inh: -26*; CaV13 ICDI inh: -20; INS-1E GSIS act: 0; ERAP1 inh: -3

What do the screens show for `COC(=O)C1=C(C)N(Cc2ccccc2)C(=NCC(C)C)N[C@H]1c1cccc(F)c1`?
PGC1a acetyl inh: -31; DENV2 CPE rescue: 25*; Ecoli rRNA inh: -36; CaV13 ICDI inh: -6; INS-1E GSIS act: -23; ERAP1 inh: 5

How did C[C@H]1CN([C@@H](C)CO)C(=O)Cc2cc(N(C)C)ccc2O[C@@H]1CN(C)C(=O)Nc1ccc2c(c1)OCO2 do in these assays?
PGC1a acetyl inh: -7; DENV2 CPE rescue: 2; Ecoli rRNA inh: 2; INS-1E GSIS act: 3; ERAP1 inh: 3

What do the screens show for `COc1ccc2c3c([nH]c2c1)[C@H](CO)NCC31CCN(C(=O)Nc2ccccc2F)CC1`?
PGC1a acetyl inh: 2; DENV2 CPE rescue: 5; Ecoli rRNA inh: 4; INS-1E GSIS act: -5

How did COc1ccc(S(=O)(=O)N(C)C[C@H]2Oc3c(NC(=O)NC4CCCCC4)cccc3C(=O)N([C@H](C)CO)C[C@@H]2C)cc1 do in these assays?
PGC1a acetyl inh: 10; DENV2 CPE rescue: 70*!; Ecoli rRNA inh: -7; CaV13 ICDI inh: -4; INS-1E GSIS act: -16; ERAP1 inh: 2

How did O=C(C1CC1)N1CC(=O)N2[C@H](CO)[C@H](c3ccc(-c4cccnc4)cc3)[C@@H]2C1 do in these assays?
PGC1a acetyl inh: -3; DENV2 CPE rescue: -2; Ecoli rRNA inh: 5; INS-1E GSIS act: 13; ERAP1 inh: 5

What do the screens show for `C[C@H]1CCCCO[C@H](CN(C)C(=O)CCCN(C)C)[C@@H](C)CN([C@@H](C)CO)C(=O)c2cc(NC(=O)Cc3ccccc3)ccc2O1`?
PGC1a acetyl inh: 0; DENV2 CPE rescue: 29*; Ecoli rRNA inh: 3; INS-1E GSIS act: 10; ERAP1 inh: 3

Results for NS(=O)(=O)c1ccc(NC(=S)N2CCN(c3ccc(Cl)c(Cl)c3)CC2)cc1 ?
PGC1a acetyl inh: -4; CaV13 ICDI inh: -5; INS-1E GSIS act: 108*

What do the screens show for `Cc1cccn2c(=O)nc(SCC(=O)N3CCCCCC3)nc12`?
DENV2 CPE rescue: -1; Ecoli rRNA inh: 2; CaV13 ICDI inh: -5; INS-1E GSIS act: 10; ERAP1 inh: 0

How did CC(=O)N1CCCCN2[C@@H](CO)[C@H](c3ccc(C#Cc4ccccc4F)cc3)[C@@H]2C1 do in these assays?
PGC1a acetyl inh: -5; DENV2 CPE rescue: 23*; Ecoli rRNA inh: 0; INS-1E GSIS act: -17; ERAP1 inh: 0

Results for O=C(Nc1ccc(Cl)cc1)N1C[C@@H]2[C@H](c3ccccc31)[C@H](CO)N2C(=O)c1cccnc1 ?
PGC1a acetyl inh: 2; DENV2 CPE rescue: 7; Ecoli rRNA inh: -35; INS-1E GSIS act: -10; ERAP1 inh: -1

How did O=S(=O)(c1ccc(Cl)cc1)c1snnc1-c1ccccc1 do in these assays?
PGC1a acetyl inh: 42*; CaV13 ICDI inh: -3

What do the screens show for `CN(C)CCCNC(=O)C[C@@H]1CC[C@@H]2[C@H](COC[C@@H](O)CN2C(=O)c2ccncc2)O1`?
PGC1a acetyl inh: 7; DENV2 CPE rescue: -3; Ecoli rRNA inh: -3; INS-1E GSIS act: 5; ERAP1 inh: -1

Results for O=Nc1ccc(Cl)cn1 ?
DENV2 CPE rescue: 31*; Ecoli rRNA inh: 6; CaV13 ICDI inh: -4; INS-1E GSIS act: -5; ERAP1 inh: 6

What do the screens show for `CCOc1ccc(NC(=O)COC(=O)C2CC2C)cc1` (stereo unspecified)?
PGC1a acetyl inh: 13; DENV2 CPE rescue: 2; Ecoli rRNA inh: 13; CaV13 ICDI inh: -6; INS-1E GSIS act: 7; ERAP1 inh: 0

Results for CC(C)NC(=O)N1C[C@@H]2[C@H](c3ccccc31)[C@H](CO)N2C(=O)NC(C)C ?
PGC1a acetyl inh: 5; DENV2 CPE rescue: -7; Ecoli rRNA inh: 0; INS-1E GSIS act: 6; ERAP1 inh: 0

Results for O=[N+]([O-])c1ccc2c(c1)-c1ccccc1C2O (stereo unspecified) ?
PGC1a acetyl inh: 1; DENV2 CPE rescue: 6; Ecoli rRNA inh: -3; CaV13 ICDI inh: -7; INS-1E GSIS act: 11; ERAP1 inh: 39*

How did C[C@H]1CN([C@@H](C)CO)S(=O)(=O)c2ccc(C#Cc3ccccc3)cc2O[C@H]1CN(C)CC1CC1 do in these assays?
PGC1a acetyl inh: -17; DENV2 CPE rescue: 35*; Ecoli rRNA inh: -4; INS-1E GSIS act: 2; ERAP1 inh: -4

How did COc1ccc(S(=O)(=O)N[C@H]2C=C[C@@H](CC(=O)NCCc3ccccc3)O[C@@H]2CO)cc1 do in these assays?
PGC1a acetyl inh: -2; DENV2 CPE rescue: 24*; Ecoli rRNA inh: -5; INS-1E GSIS act: 8; ERAP1 inh: -1
